# Source: publication PMC5540273 (PLoS ONE, 2017)
# “And” between values parts separate entries of the source, which are not always exact repeats. Equal values may be shown once. Read-outs that look alike come from different tables or passages of the source.
# Key:
# MYLK4 = details: concentration: 1 μM, replicates: in singlicate, n = 1
# MYLK = details: concentration: 1 μM, replicates: in singlicate, n = 1
# MYO3A = details: concentration: 1 μM, replicates: in singlicate, n = 1
# MYO3B = details: concentration: 1 μM, replicates: in singlicate; n = 1
# NDR1 = test system: T1, NDR1; details: concentration: 1 μM, replicates: in singlicate, n = 1
# T1 construct: gene STK38
# NDR2 = details: concentration: 1 μM, replicates: in singlicate, n = 1
# NEK10 = details: concentration: 1 μM, replicates: in singlicate; n = 1
# NEK11 = details: concentration: 1 μM, replicates: in singlicate, n = 1
# NEK1 = details: concentration: 1 μM, replicates: in singlicate; n = 1
# NEK2 = details: concentration: 1 μM, replicates: in singlicate, n = 1
# NEK3 = details: concentration: 1 μM, replicates: in singlicate, n = 1
# NEK4 = details: concentration: 1 μM, replicates: in singlicate, n = 1
# NEK5 = details: concentration: 1 μM, replicates: in singlicate, n = 1
# NEK6 = details: concentration: 1 μM, replicates: in singlicate, n = 1
# NEK7 = details: concentration: 1 μM, replicates: in singlicate; n = 1
# NEK9 = details: concentration: 1 μM, replicates: in singlicate, n = 1
# NIK = test system: T2, NIK; details: concentration: 1 μM, replicates: in singlicate, n = 1
# T2 construct: gene MAP3K14
# NIM1 = test system: T3, NIM1; details: concentration: 1 μM, replicates: in singlicate; n = 1
# T3 construct: gene MGC42105
# NLK = details: concentration: 1 μM, replicates: in singlicate, n = 1
# OSR1 = test system: T4, OSR1; details: concentration: 1 μM, replicates: in singlicate, n = 1
# T4 construct: gene OXSR1
# 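Also: KINOMEscan kinase panel screen.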
smiles,measurement,setting,value
COc1ccc(NC(=O)Nc2ccc(C)c(-c3ccc(C(=O)Nc4ccncc4)cc3)c2)cc1 [GSK1398475],%Inh,MYLK4,0%
same,%Inh,MYLK,0%
same,%Inh,MYO3A,1%
same,%Inh,MYO3B,0%
same,%Inh,NDR1,17%
same,%Inh,NDR2,0%
same,%Inh,NEK10,0%
same,%Inh,NEK11,0%
same,%Inh,NEK1,0%
same,%Inh,NEK2,0%
same,%Inh,NEK3,10%
same,%Inh,NEK4,0%
same,%Inh,NEK5,8%
same,%Inh,NEK6,0%
same,%Inh,NEK7,0%
same,%Inh,NEK9,0%
same,%Inh,NIK,0%
same,%Inh,NIM1,0%
same,%Inh,NLK,43%
same,%Inh,OSR1,0%
Nc1nc(-c2cccnc2)c(-c2ccnc3ccccc23)s1 [GW684083],%Inh,MYLK4,83%
same,%Inh,MYLK,15%
same,%Inh,MYO3A,0%
same,%Inh,MYO3B,0%
same,%Inh,NDR1,0%
same,%Inh,NDR2,11%
same,%Inh,NEK10,77%
same,%Inh,NEK11,27%
same,%Inh,NEK1,0%
same,%Inh,NEK2,13%
same,%Inh,NEK3,2%
same,%Inh,NEK4,20%
same,%Inh,NEK5,0%
same,%Inh,NEK6,0%
same,%Inh,NEK7,0%
same,%Inh,NEK9,4%
same,%Inh,NIK,29%
same,%Inh,NIM1,66%
same,%Inh,NLK,9%
same,%Inh,OSR1,11%
c1ccc(-c2ccc3c(-c4ccnc(Nc5ccc6c(c5)OCCO6)n4)cnn3n2)cc1 [GW818941],%Inh,MYLK4,0%
same,%Inh,MYLK,11%
same,%Inh,MYO3A,15%
same,%Inh,MYO3B,0%
same,%Inh,NDR1,11%
same,%Inh,NDR2,0%
same,%Inh,NEK10,19%
same,%Inh,NEK11,0%
same,%Inh,NEK1,0%
same,%Inh,NEK2,0%
same,%Inh,NEK3,0%
same,%Inh,NEK4,4%
same,%Inh,NEK5,14%
same,%Inh,NEK6,15%
same,%Inh,NEK7,43%
same,%Inh,NEK9,27%
same,%Inh,NIK,10%
same,%Inh,NIM1,7%
same,%Inh,NLK,17%
same,%Inh,OSR1,0%
COc1ccc(-c2nc3n(c2-c2ccncc2)CCC3)cc1 [SKF-104493],%Inh,MYLK4; 1 µM,0% and 12%
same,%Inh,MYLK; 1 µM,14% and 8%
same,%Inh,MYO3A; 1 µM,7% and 25%
same,%Inh,MYO3B,0%
same,%Inh,NDR1; 1 µM,22% and 13%
same,%Inh,NDR2; 1 µM,16% and 10%
same,%Inh,NEK10,0%
same,%Inh,NEK11; 1 µM,42% and 13%
same,%Inh,NEK1,0%
same,%Inh,NEK2; 1 µM,0% and 4%
same,%Inh,NEK3; 1 µM,19% and 0%
same,%Inh,NEK4; 1 µM,19% and 0%
same,%Inh,NEK5; 1 µM,0% and 16%
same,%Inh,NEK6; 1 µM,5% and 0%
same,%Inh,NEK7,0%
same,%Inh,NEK9; 1 µM,0% and 23%
same,%Inh,NIK; 1 µM,0% and 6%
same,%Inh,NIM1,19%
same,%Inh,NLK; 1 µM,28% and 64%
same,%Inh,OSR1; 1 µM,2% and 0%
Cl.Cn1ccc(-c2cccc(Nc3ccnc4cc(-c5nccs5)ccc34)c2)n1 [GW525701],%Inh,MYLK4,0%
same,%Inh,MYLK,7%
same,%Inh,MYO3A,43%
same,%Inh,MYO3B,0%
same,%Inh,NDR1,19%
same,%Inh,NDR2,0%
same,%Inh,NEK10,4%
same,%Inh,NEK11,15%
same,%Inh,NEK1,0%
same,%Inh,NEK2,0%
same,%Inh,NEK3,17%
same,%Inh,NEK4,0%
same,%Inh,NEK5,0%
same,%Inh,NEK6,0%
same,%Inh,NEK7,0%
same,%Inh,NEK9,0%
same,%Inh,NIK,51%
same,%Inh,NIM1,18%
same,%Inh,NLK,6%
same,%Inh,OSR1,15%
CCc1nc(-c2cccc(N(C)S(=O)(=O)c3ccccc3)c2)c(-c2ccnc(Nc3ccc(N4CCN(C(C)=O)CC4)nc3)n2)s1 [GSK1645895],%Inh,MYLK4,7%
same,%Inh,MYLK,15%
same,%Inh,MYO3A,23%
same,%Inh,MYO3B,0%
same,%Inh,NDR1,15%
same,%Inh,NDR2,0%
same,%Inh,NEK10,0%
same,%Inh,NEK11,0%
same,%Inh,NEK1,14%
same,%Inh,NEK2,9%
same,%Inh,NEK3,9%
same,%Inh,NEK4,19%
same,%Inh,NEK5,0%
same,%Inh,NEK6,0%
same,%Inh,NEK7,0%
same,%Inh,NEK9,14%
same,%Inh,NIK,0%
same,%Inh,NIM1,0%
same,%Inh,NLK,8%
same,%Inh,OSR1,3%
CN1CCC(n2cnc(-c3ccc(F)cc3)c2-c2ccnc(NC3CCNCC3)n2)CC1 [SB-229482],%Inh,MYLK4,11%
same,%Inh,MYLK,5%
same,%Inh,MYO3A,14%
same,%Inh,MYO3B,0%
same,%Inh,NDR1,0%
same,%Inh,NDR2,0%
same,%Inh,NEK10,13%
same,%Inh,NEK11,0%
same,%Inh,NEK1,0%
same,%Inh,NEK2,0%
same,%Inh,NEK3,9%
same,%Inh,NEK4,0%
same,%Inh,NEK5,0%
same,%Inh,NEK6,12%
same,%Inh,NEK7,1%
same,%Inh,NEK9,21%
same,%Inh,NIK,0%
same,%Inh,NIM1,54%
same,%Inh,NLK,52%
same,%Inh,OSR1,0%
FC(F)(F)c1cc(Nc2nccc(-c3c(-c4ccc(Cl)cc4)nn4ncccc34)n2)ccc1Cl [GW829351],%Inh,MYLK4,1%
same,%Inh,MYLK,0%
same,%Inh,MYO3A,0%
same,%Inh,MYO3B,0%
same,%Inh,NDR1,16%
same,%Inh,NDR2,0%
same,%Inh,NEK10,0%
same,%Inh,NEK11,0%
same,%Inh,NEK1,0%
same,%Inh,NEK2,0%
same,%Inh,NEK3,2%
same,%Inh,NEK4,0%
same,%Inh,NEK5,0%
same,%Inh,NEK6,0%
same,%Inh,NEK7,0%
same,%Inh,NEK9,0%
same,%Inh,NIK,4%
same,%Inh,NIM1,0%
same,%Inh,NLK,29%
same,%Inh,OSR1,0%
FC(F)(F)c1ccc(-c2cc(-c3c[nH]nc3-c3ccccn3)ccn2)cc1 [GW599550],%Inh,MYLK4,1%
same,%Inh,MYLK,21%
same,%Inh,MYO3A,27%
same,%Inh,MYO3B,0%
same,%Inh,NDR1,22%
same,%Inh,NDR2,9%
same,%Inh,NEK10,17%
same,%Inh,NEK11,24%
same,%Inh,NEK1,9%
same,%Inh,NEK2,1%
same,%Inh,NEK3,4%
same,%Inh,NEK4,0%
same,%Inh,NEK5,0%
same,%Inh,NEK6,0%
same,%Inh,NEK7,6%
same,%Inh,NEK9,52%
same,%Inh,NIK,0%
same,%Inh,NIM1,11%
same,%Inh,NLK,22%
same,%Inh,OSR1,0%
O=C(c1ccc(-c2cc(-c3c[nH]nc3-c3ccccn3)ccn2)cc1)N1CCCC1 [GW792479],%Inh,MYLK4,4%
same,%Inh,MYLK,31%
same,%Inh,MYO3A,9%
same,%Inh,MYO3B,16%
same,%Inh,NDR1,21%
same,%Inh,NDR2,3%
same,%Inh,NEK10,18%
same,%Inh,NEK11,0%
same,%Inh,NEK1,0%
same,%Inh,NEK2,3%
same,%Inh,NEK3,35%
same,%Inh,NEK4,0%
same,%Inh,NEK5,0%
same,%Inh,NEK6,28%
same,%Inh,NEK7,0%
same,%Inh,NEK9,0%
same,%Inh,NIK,0%
same,%Inh,NIM1,4%
same,%Inh,NLK,0%
same,%Inh,OSR1,0%
